Results taken from the supplement of paper PMC6555819.

Experiments:
Assay in all cases: PBM binding z-score (relative to random genomic background probes); higher = stronger binding; sequences stand for … in GC…GCGATTGACAGCGTAGAATGAAGG
[1] = tested on: FXR:RXRa (NR concentration 270 nM, RXRa partner concentration 90 nM)
Method in brief: (§1)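 Ligand-free nuclear receptor dimers were applied to custom Agilent 4×180K protein-binding microarrays whose double-stranded probes carried direct-repeat seeds, single-nucleotide variants, half-site ablations and random human genomic background sequences in 34-nt variable regions. Incubation lasted 1 h. Binding z-scores were computed against the random background probes from regression-normalized fluorescence.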

[2] = tested on: LXRa:RXRa (NR concentration 270 nM, RXRa partner concentration 90 nM)
Method in brief: as §1

[3] = tested on: LXRa homodimer (NR concentration 270 nM)
Method in brief: as §1

[4] = tested on: LXRb:RXRa (NR concentration 270 nM, RXRa partner concentration 90 nM)
Method in brief: as §1

[5] = tested on: LXRb homodimer (NR concentration 270 nM)
Method in brief: as §1

[6] = tested on: PPARa:RXRa (NR concentration 270 nM, RXRa partner concentration 90 nM)
Method in brief: as §1

[7] = tested on: PPARg:RXRa (NR concentration 180 nM, RXRa partner concentration 90 nM)
Method in brief: as §1

[8] = tested on: PPARg:RXRa 270nM:90nM, anti-RXR (NR concentration 270 nM, RXRa partner concentration 90 nM)
Method in brief: as §1

[9] = tested on: PPARg:RXRa 30nM:10nM, anti-RXR (NR concentration 30 nM, RXRa partner concentration 10 nM)
Method in brief: as §1

[10] = tested on: PPARg:RXRa 90nM:30nM, anti-RXR (NR concentration 90 nM, RXRa partner concentration 30 nM)
Method in brief: as §1

[11] = tested on: PPARg:RXRa DBDmut IVT, anti-RXR (DBD mutation: RXRa K156A/R161A, NR concentration 270 nM, RXRa partner concentration 90 nM)
Method in brief: as §1

[12] = tested on: PPARg:RXRa IVT, anti-PPARg (NR concentration 270 nM, RXRa partner concentration 90 nM)
Method in brief: as §1

[13] = tested on: PPARg DBDmut:RXRa IVT, anti-PPARg (DBD mutation: PPARg1 K132A/R137A, NR concentration 270 nM, RXRa partner concentration 90 nM)
Method in brief: as §1

[14] = tested on: PPARg DBDmut IVT, anti-PPARg (DBD mutation: PPARg1 K132A/R137A, NR concentration 270 nM)
Method in brief: as §1

[15] = tested on: PPARg homodimer (NR concentration 180 nM)
Method in brief: as §1

[16] = tested on: PXR:RXRa (NR concentration 270 nM, RXRa partner concentration 90 nM)
Method in brief: as §1

[17] = tested on: PXR homodimer (NR concentration 270 nM)
Method in brief: as §1

[18] = tested on: RARa:RXR (NR concentration 270 nM, RXRa partner concentration 90 nM)
Method in brief: as §1

[19] = tested on: RARa homodimer (NR concentration 270 nM)
Method in brief: as §1

[20] = tested on: RARb:RXRa (NR concentration 270 nM, RXRa partner concentration 90 nM)
Method in brief: as §1

| Sequence | PBM binding z-score [1] | PBM binding z-score [2] | PBM binding z-score [3] | PBM binding z-score [4] | PBM binding z-score [5] | PBM binding z-score [6] | PBM binding z-score [7] | PBM binding z-score [8] | PBM binding z-score [9] | PBM binding z-score [10] | PBM binding z-score [11] | PBM binding z-score [12] | PBM binding z-score [13] | PBM binding z-score [14] | PBM binding z-score [15] | PBM binding z-score [16] | PBM binding z-score [17] | PBM binding z-score [18] | PBM binding z-score [19] | PBM binding z-score [20] |
| --- | --- | --- | --- | --- | --- | --- | --- | --- | --- | --- | --- | --- | --- | --- | --- | --- | --- | --- | --- | --- |
| ATCTCTAGGTAAAAGGTCAGTGAATCCCGAGGAT | 3.03 | 3.55 | 1.43 | 3.07 | 1.09 | 6.09 | 9.92 | 8.92 | 8.03 | 9.78 | 3.67 | 5.64 | 1.49 | 2.13 | 2.81 | 3.49 | 0.63 | 4.68 | 1.9 | 4.56 |
| TAGCCTAAGTCATTGGGCCAGTATAGTACGCATC | -0.205 | -0.421 | -0.659 | -0.39 | -0.339 | -0.181 | 0.256 | -0.24 | -0.281 | -0.391 | -0.775 | -0.00957 | -0.0162 | -1.02 | -0.452 | -0.441 | -0.814 | -0.394 | -0.564 | 0.068 |
| ACAGACAGGTGAGTGAATGTAACTCAGCTGGACG | -0.0424 | -0.166 | -0.418 | -0.486 | -0.454 | 0.0946 | 0.779 | -0.286 | -0.216 | -0.145 | 0.386 | 0.325 | -0.206 | -0.309 | -0.0515 | -0.136 | 0.0208 | 0.0204 | -0.0735 | 0.384 |
| CCAGACAGGTGAGAAGGTTACTCAGCCTCGATTA | 0.207 | 0.568 | -0.0205 | 0.724 | -0.277 | 1.54 | 0.536 | 0.872 | 0.0606 | 0.56 | 0.947 | 1.04 | -0.652 | -0.801 | 1.03 | 0.441 | 0.133 | 1.23 | 0.46 | 1.36 |
| TCATATAGGTAAACAGGTGAAAGTACGTAAGTTA | 1.36 | 1.03 | 0.233 | 1.26 | 0.199 | 2.74 | 4.09 | 4.04 | 4.33 | 4.17 | 4.97 | 4.72 | 2.79 | 1.19 | 1.65 | 0.938 | 0.715 | 1.22 | 1.42 | 0.779 |
| ACTATTGGTTGACTTAGGGCAACCGATACGACGC | 0.0585 | 0.381 | -0.0343 | 0.201 | 0.546 | 0.0767 | 0.718 | 0.153 | 0.181 | 0.103 | -0.408 | 0.507 | 0.7 | 0.813 | -0.419 | 0.245 | -0.0405 | 0.77 | -0.0341 | 0.653 |
